From PubChem BioAssay (NCATS)
“And” between values parts separate entries of the source, which are not always exact repeats. Equal values may be shown once. Records with an inconclusive call do not appear. Where a structure was tested more than once in an assay, its records may differ in their call. The source made the active and inactive calls. Calls come from the whole dose curve; as a rule, active = well fitted curve in the direction sought with a large enough effect; inconclusive = small, poorly fitted or top-dose-only effect, or another doubt; inactive = no such curve, though single readings can be large; an effect the other way counts as inactive or inconclusive.

Columns and labels:
HEK293 = test: Cytotoxic Profiling of Annotated Libraries Using Quantitative High-Throughput Screening (AID 1296008); settings: Five cell lines viability, CellTiter-Glo ATP luminescence, 48-72 h; max response: hits give low values; note: nearly all actives have a fitted effect of over 60% in size; note: potency is the fitted concentration of half-maximal effect
Method in brief: (§1)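 Cytotoxicity was measured as CellTiter-Glo ATP luminescence, read after 10 min at room temperature. Compound treatment of the cells lasted 48 or 72 hr at 37 degrees Celsius in a qHTS format.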

HaCat [1] = test: as above; settings: Five cell lines viability, CellTiter-Glo ATP luminescence, 48-72 h; max response: hits give low values
Method in brief: as §1

KB-3-1 = test: as above; settings: Five cell lines viability, CellTiter-Glo ATP luminescence, 48-72 h; max response: hits give low values
Method in brief: as §1

NIH3T3 [2] = test: as above; settings: Five cell lines viability, CellTiter-Glo ATP luminescence, 48-72 h; max response: hits give low values
Method in brief: as §1

HACAT [3] = test: qHTS assay to identify novel small-molecules to repurpose for Merkel cell carcinoma treatment (AID 1296009); settings: MCC and control cell lines, CellTiter-Glo viability, 72 h; series mostly up to 44.8 µM; note: nearly all actives have a fitted effect of over 60% in size; note: potency is the fitted concentration of half-maximal effect
Method in brief: (§2)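 Cell viability measured by CellTiter-Glo following 72 hr compound treatment at 37 degree celsius, with NPC and MIPE libraries tested in 8- and 11-point concentration series.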

MCC-13 = test: as above; settings: MCC and control cell lines, CellTiter-Glo viability, 72 h; series mostly up to 46 µM
Method in brief: as §2

MCC-26 = test: as above; settings: MCC and control cell lines, CellTiter-Glo viability, 72 h; series mostly up to 46 µM
Method in brief: as §2

MKL-1 = test: as above; settings: MCC and control cell lines, CellTiter-Glo viability, 72 h; series mostly up to 46 µM
Method in brief: as §2

UISO = test: as above; settings: MCC and control cell lines, CellTiter-Glo viability, 72 h; series mostly up to 46 µM
Method in brief: as §2

WaGa = test: as above; settings: MCC and control cell lines, CellTiter-Glo viability, 72 h; series mostly up to 46 µM
Method in brief: as §2

C33A = test: Primary qHTS to identify gynecologic anti-cancer compounds using libraries of approved drugs and bioactive compounds (AID 1345084); settings: Gynecologic cancer cell panel viability, ATPlite luminescence, 48 h; series mostly up to 57.5 µM; note: nearly all actives have a fitted effect of over 55% in size
Method in brief: (§3)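 In this quantitative HTS, cell killing is estimated from loss of ATP-dependent luciferase light. Cells see five compound concentrations over a 48 h exposure.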

CAOV3 = test: as above; settings: Gynecologic cancer cell panel viability, ATPlite luminescence, 48 h; series mostly up to 57.5 µM
Method in brief: as §3

CASKI = test: as above; settings: Gynecologic cancer cell panel viability, ATPlite luminescence, 48 h; series mostly up to 57.5 µM
Method in brief: as §3

HeLa = test: as above; settings: Gynecologic cancer cell panel viability, ATPlite luminescence, 48 h; series mostly up to 57.5 µM
Method in brief: as §3

Hek293T [4] = test: as above; settings: Gynecologic cancer cell panel viability, ATPlite luminescence, 48 h, control line for the selectivity index; series mostly up to 57.5 µM
Method in brief: as §3

JEG-3 = test: as above; settings: Gynecologic cancer cell panel viability, ATPlite luminescence, 48 h; series mostly up to 57.5 µM
Method in brief: as §3

MKL-2 = test: qHTS assay to identify novel small-molecules to repurpose for Merkel cell carcinoma treatment (AID 1296009); settings: MCC and control cell lines, CellTiter-Glo viability, 72 h; series mostly up to 46 µM; note: nearly all actives have a fitted effect of over 60% in size; note: potency is the fitted concentration of half-maximal effect
Method in brief: as §2

Es-2 = test: Primary qHTS to identify gynecologic anti-cancer compounds using libraries of approved drugs and bioactive compounds (AID 1345084); settings: Gynecologic cancer cell panel viability, ATPlite luminescence, 48 h; series mostly up to 57.5 µM; note: nearly all actives have a fitted effect of over 55% in size
Method in brief: as §3

NIH3T3 [5] = test: qHTS assay to identify novel small-molecules to repurpose for Merkel cell carcinoma treatment (AID 1296009); settings: MCC and control cell lines, CellTiter-Glo viability, 72 h; at 44.8 µM (top of the series) unless noted; note: nearly all actives have a fitted effect of over 60% in size; note: potency is the fitted concentration of half-maximal effect
Method in brief: as §2

HEK293T [6] = test: as above; settings: MCC and control cell lines, CellTiter-Glo viability, 72 h; at 44.8 µM (top of the series) unless noted
Method in brief: as §2
% is set by controls: 0 for no effect and ±100 for the full control effect.

CS(=O)(=O)c1ccc(-c2cnc(N)c(C(=O)Nc3ccccc3)n2)cc1
active: Potency (HEK293) 11.6 µM | Potency (NIH3T3 [2]) 14.8 µM and 5.17 µM
inactive: max response (HaCat [1]) -14.1% | outcome (HaCat [1]) | outcome (KB-3-1) | Potency (HACAT [3]) | Potency (MCC-13) | Potency (MCC-26) | Potency (MKL-1) | Potency (UISO) | Potency (WaGa) | Potency (C33A) | Potency (CAOV3) | Potency (CASKI) | Potency (HeLa) | Potency (Hek293T [4]) | Potency (JEG-3)

Cc1cc(Nc2ncnc3ccc(-c4ccc(CNCCS(C)(=O)=O)o4)cc23)ccc1Oc1ccn2ncnc2c1
active: Potency (HEK293) 4.18 µM | Potency (KB-3-1) 11.8 µM | Potency (MKL-1) 14.8 µM | Potency (MKL-2) 18.7 µM | Potency (UISO) 14.8 µM | Potency (WaGa) 5.26 µM
inactive: max response (HEK293) -117% | max response (HaCat [1]) -107% | max response (KB-3-1) -26.8% | max response (NIH3T3 [2]) -81.1% | Potency (MCC-13) | Potency (MCC-26) | Potency (C33A) | Potency (CASKI) | Potency (Es-2) | Potency (HeLa) | Potency (Hek293T [4]) | Potency (JEG-3)

COc1ccc2c(c1)CC[C@@H](CN(C)CC(=O)O)[C@H]2c1ccccc1
inactive: max response (HEK293) 2.06% | max response (HaCat [1]) 0.39% | max response (KB-3-1) 2.76% | outcome (NIH3T3 [2]) | outcome (NIH3T3 [5]) | Potency (C33A) | Potency (CASKI) | Potency (Es-2) | Potency (HeLa) | Potency (Hek293T [4]) | Potency (JEG-3)
active: Potency (HEK293) 2.64 µM | Potency (KB-3-1) 3.32 µM | Potency (NIH3T3 [2]) 7.43 µM

CN(C)c1nc(Cc2ccc(NC(=O)c3ccc4ccccc4c3)cc2)nc(Cl)c1CC(=O)O
inactive: max response (HEK293) -6.45% | outcome (HEK293) | max response (HaCat [1]) 3.96% | outcome (HaCat [1]) | outcome (KB-3-1) | max response (NIH3T3 [2]) 2.84% and 3.57% | Potency (HACAT [3]) | outcome (HEK293T [6]) | Potency (MCC-13) | Potency (MKL-1) | Potency (MKL-2) | Potency (UISO) | Potency (WaGa) | Potency (C33A) | Potency (CAOV3) | Potency (CASKI) | Potency (Es-2) | Potency (HeLa) | Potency (Hek293T [4]) | Potency (JEG-3)

O=c1c2ccccc2nc2n1CCc1c-2[nH]c2ccccc12
inactive: max response (HEK293) -12.5% | max response (HaCat [1]) -7.58% | outcome (HaCat [1]) | max response (KB-3-1) 4.3% and 8.09% | max response (NIH3T3 [2]) 0.849% and 0.542% | Potency (HACAT [3]) | Potency (MCC-13) | Potency (MCC-26) | Potency (MKL-1) | Potency (MKL-2) | Potency (WaGa) | Potency (C33A) | Potency (CAOV3) | Potency (CASKI) | Potency (Es-2) | Potency (HeLa) | Potency (Hek293T [4]) | Potency (JEG-3)

COc1cc(-c2nn(C3CCC(N4CCN(C(C)=O)CC4)CC3)c3ncnc(N)c23)ccc1NC(=O)c1cc2ccccc2n1C (configuration not stated)
active: Potency (HaCat [1]) 3.66 µM | Potency (KB-3-1) 20.6 µM | Potency (MKL-1) 3.72 µM | Potency (UISO) 18.7 µM
inactive: max response (HEK293) -12.7% | max response (HaCat [1]) -22.8% | max response (KB-3-1) -0.49% | max response (NIH3T3 [2]) -32.1% and -29.8% | Potency (MKL-2) | Potency (C33A) | Potency (Es-2) | Potency (HeLa) | Potency (Hek293T [4]) | Potency (JEG-3)

Cc1cn2cc(C(=O)N(C)CCO)cc(N[C@@H]3CCOc4cccc(C)c43)c2n1
inactive: max response (HEK293) -7.53% and -5.18% | outcome (HaCat [1]) | max response (KB-3-1) -1.9% | outcome (KB-3-1) | outcome (NIH3T3 [2]) | Potency (HACAT [3]) | Potency (MCC-13) | Potency (MKL-1) | Potency (MKL-2) | outcome (NIH3T3 [5]) | Potency (WaGa) | Potency (C33A) | Potency (CASKI) | Potency (Es-2) | Potency (HeLa) | Potency (Hek293T [4]) | Potency (JEG-3)

Cn1cc(-c2ccncc2)c(-c2ccc(OCc3ccc4ccccc4n3)cc2)n1
inactive: max response (HaCat [1]) -14.9% | outcome (HaCat [1]) | max response (NIH3T3 [2]) -27.9% and -28% | Potency (HACAT [3]) | Potency (MCC-13) | Potency (MCC-26) | Potency (CASKI) | Potency (Es-2) | Potency (HeLa) | Potency (Hek293T [4])
active: Potency (HEK293) 3.72 µM and 20.6 µM

Cn1c(CNc2ccc(C(=N)N)cc2)nc2cc(C(=O)N(CCC(=O)O)c3ccccn3)ccc21
inactive: max response (HEK293) -4.52% | max response (HaCat [1]) -0.657% and -2.49% | max response (KB-3-1) -2.52% | outcome (KB-3-1) | outcome (NIH3T3 [2]) | Potency (MCC-13) | Potency (MCC-26) | Potency (MKL-1) | Potency (MKL-2) | outcome (NIH3T3 [5]) inactive [at 17.4 µM] | Potency (UISO) | Potency (WaGa) | Potency (C33A) | Potency (CAOV3) | Potency (CASKI) | Potency (Es-2) | Potency (HeLa) | Potency (Hek293T [4]) | Potency (JEG-3)

CCCNC(=O)Nc1ccc(Oc2ncnc3cc(OC)c(OC)cc23)cc1Cl
inactive: max response (HEK293) -15.3% | outcome (HEK293) | max response (HaCat [1]) 0.131% and 2.87% | max response (KB-3-1) 4.92% | max response (NIH3T3 [2]) -7.41% and 0.662% | outcome (HEK293T [6]) | Potency (MCC-13) | Potency (MCC-26) | Potency (MKL-1) | Potency (MKL-2) | Potency (UISO) | Potency (WaGa) | Potency (C33A) | Potency (CAOV3) | Potency (CASKI) | Potency (Es-2) | Potency (HeLa) | Potency (Hek293T [4]) | Potency (JEG-3)
